Measurements as given in paper PMC8384837, “Expanding the binding specificity for RNA recognition by a PUF domain”.

These sequences were tested against PUM1 PUF domain R3-LWS (Homo sapiens, UniProt Q14671 828-1176, C935L;R936W;Q939S) (assay: yeast three-hybrid, YBZ-1, SC-Leu-His + 0.5 mM 3-AT, 4 days). Settings: tags: N-Gal4 AD-HA kept; label: inside an RPR1-promoter hybrid RNA with tandem MS2 sites; ssRNA.
Summary of the method: (§1)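 The interaction score is the logarithmic change in variant frequency from input to selection. It uses log2, with a pseudocount of 1 for absent variants, and frequencies came from PCR-amplified, Illumina-sequenced repeat regions. The libraries were Pumilio-1 PUF domains randomized at the three base-contacting residues per repeat, co-expressed with matching RNA elements in strain YBZ-1 (LexA–MS2 coat fusion, HIS3 reporter). Plating lasted four days on SC-Leu (input) or SC-Leu-His + 0.5 mM 3-AT (selection).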
With “GGCUAGAACUAGUGGAUCCCCCGGCGCCCGGCGGCUCGAGCCCGGGUAAGUGUAAGUAGUCUGCAUGCCGCCGGGCGCCAUGCCUGCAGGUCGACUCUAGAAAACAUG” the binding signal was 6.62 log2 enrichment (interaction score).
In the case of “GGCUAGAACUAGUGGAUCCCCCGGCGCCCGGCGGCUCGAGCCCGGGUAAGUGUAAUUAGUCUGCAUGCCGCCGGGCGCCAUGCCUGCAGGUCGACUCUAGAAAACAUG”, the binding signal is reported as 4.58 log2 enrichment (interaction score).
In the case of “GGCUAGAACUAGUGGAUCCCCCGGCGCCCGGCGGCUCGAGCCCGGGUAAGUGUAAAUAGUCUGCAUGCCGCCGGGCGCCAUGCCUGCAGGUCGACUCUAGAAAACAUG”, the binding signal is reported as 4.31 log2 enrichment (interaction score).

These sequences were tested against PUM1 PUF domain R4-SPM (Homo sapiens, UniProt Q14671 828-1176, N971S;H972P;Q975M) in the same assay as above. Settings: tags: N-Gal4 AD-HA kept; label: inside an RPR1-promoter hybrid RNA with tandem MS2 sites; ssRNA.
Summary of the method: as §1
With “GGCUAGAACUAGUGGAUCCCCCGGCGCCCGGCGGCUCGAGCCCGGGUAAGUGUACAUAGUCUGCAUGCCGCCGGGCGCCAUGCCUGCAGGUCGACUCUAGAAAACAUG” the binding signal was 0.15 log2 enrichment (interaction score).
“GGCUAGAACUAGUGGAUCCCCCGGCGCCCGGCGGCUCGAGCCCGGGUAAGUGUAAAUAGUCUGCAUGCCGCCGGGCGCCAUGCCUGCAGGUCGACUCUAGAAAACAUG” was tested, and the binding signal was 3.49 log2 enrichment (interaction score).
In the case of “GGCUAGAACUAGUGGAUCCCCCGGCGCCCGGCGGCUCGAGCCCGGGUAAGUGUAUAUAGUCUGCAUGCCGCCGGGCGCCAUGCCUGCAGGUCGACUCUAGAAAACAUG”, the binding signal is reported as 3.22 log2 enrichment (interaction score).
